High-throughput results deposited in PubChem BioAssay by National Center for Advancing Translational Sciences (NCATS).
D2 ag-1: Beta-Arrestin HTS for Positive Allosteric Modulators of the Human D2 Dopamine Receptor: Agonists. activation, % (concentration not given with the values). DiscoveRx PathHunter D2 beta-arrestin, luminescence, 90 min; 100% = 57 uM dopamine signal. AID 624465, 2012. hit rate 0.084% among 360,000; in the data active = activation above about 40%; inconclusive = between about 15% and that limit
Target sequence (P14416 whole entry, looked up): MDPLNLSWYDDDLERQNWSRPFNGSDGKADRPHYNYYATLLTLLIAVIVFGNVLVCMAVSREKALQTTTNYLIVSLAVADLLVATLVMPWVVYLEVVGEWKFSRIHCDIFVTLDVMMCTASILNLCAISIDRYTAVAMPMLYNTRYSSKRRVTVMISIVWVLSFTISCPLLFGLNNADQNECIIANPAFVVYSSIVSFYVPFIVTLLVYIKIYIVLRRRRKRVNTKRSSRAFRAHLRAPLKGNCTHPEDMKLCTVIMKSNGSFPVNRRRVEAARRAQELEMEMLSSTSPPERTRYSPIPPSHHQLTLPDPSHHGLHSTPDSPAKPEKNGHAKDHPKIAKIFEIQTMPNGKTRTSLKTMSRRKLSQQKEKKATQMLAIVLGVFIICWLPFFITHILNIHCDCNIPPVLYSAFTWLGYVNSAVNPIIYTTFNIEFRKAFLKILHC
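Agonist mode: compounds alone added to overnight-plated D2 PathHunter cells for 90 min at 37 C, with 57 uM final dopamine (EC100) defining full response. Beta-arrestin recruitment detected by chemiluminescent reagent, read after 1 h at ambient temperature.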
D2 antag: HTS Assay for Allosteric Antagonists of the Human D2 Dopamine Receptor: Primary Screen for Antagonists | D(2) dopamine receptor (Homo sapiens), P14416 | HEK293 TREx D2 cells, calcium flux, dopamine EC80 | inhibition, % at 10 µM | hit rate 2% among 340,000; in the data active = inhibition above about 30%; inactive = below that, where a call was filed; also: 0% is about no effect
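HEK293 T-REx D2 cells, tet-induced, calcium dye no-wash. Cpd pintool add, 180 s kinetic, then EC80 DA, 180 s kinetic. Ca flux read.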
D2 ag-2: HTS Assay for Allosteric Agonists of the Human D2 Dopamine Receptor: Primary Screen for Agonists; hit rate 0.53% among 340,000; AID 485358, 2010; activation, % at 2 µM; HEK293 T-REx D2 cells, calcium flux agonist mode;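 active = activation over 3 SD above normal in the single-dose calcium agonist read, cut at about 30% in these data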; also: 0% is about no effect
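Agonism scored from kinetic calcium signal (1 read/sec, 180 s) following compound pin transfer, after a 10 s baseline. Cells: HEK293 Trex line expressing inducible D2 receptor coupled to calcium, dye-loaded after overnight culture at 30 C.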
D2 PAM-1: Beta-Arrestin HTS for Positive Allosteric Modulators of the Human D2 Dopamine Receptor: Potentiators; DiscoveRx D2 beta-arrestin cells, luminescence, 90 min; 100% = 57 uM dopamine signal; hit rate 0.23% among 360,000; potentiation, % (concentration not given with the values); D(2) dopamine receptor (Homo sapiens), P14416; in the data active = potentiation above about 50%; inconclusive = mostly about 30% to 49%
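D2 cells co-treated with compound plus 50 nM dopamine (EC20) for 90 min at 37 deg C to detect potentiation. Beta-arrestin recruitment was read as enzyme-fragment luminescence after 1 h at ambient temperature. Full response was set by 57 uM dopamine.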
D2 PAM-2: HTS Assay for Positive Allosteric Modulators of the Human D2 Dopamine Receptor: Primary Screen for Potentiators. hit rate 0.34% among 340,000. potentiation, % at 10 µM. HEK293 T-REx D2, calcium flux, EC20 dopamine potentiation. D(2) dopamine receptor (Homo sapiens), P14416;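 active = potentiation over 3 SD above the plate norm, cut at about 30% in these data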; also: 0% is about no effect
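Primary screen. Calcium kinetics in induced HEK293 T-REx D2 cells: compound pre-addition 180 s, EC20 dopamine, 180 s more.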
* = called active by the depositor. An excerpt weighted towards active compounds, which were near 2.4% of everything screened.

For O=C(NCCSc1c[nH]c2ccccc12)C1CC1 the results were D2 ag-1 -1.2, D2 antag 36.4*, D2 ag-2 -1.4, D2 PAM-1 1.2 and D2 PAM-2 -18.6.
For Fc1ccc(C2=NN(c3ccccc3)C(c3ccco3)C2)cc1 (configuration not stated) the results were D2 ag-1 -9.0, D2 antag -34.8, D2 ag-2 -0.7, D2 PAM-1 -4.1 and D2 PAM-2 18.3.
`Cc1cc(OC(C)C(=O)NC2CCN(Cc3ccccc3)CC2)c2c(C)cc(=O)oc2c1` (configuration not stated) gave D2 ag-1 2.9, D2 antag 72.9*, D2 ag-2 -0.8, D2 PAM-1 -33.4 and D2 PAM-2 -18.6.
Screening Cc1c(C(=O)Nc2cccc(F)c2)oc2c1-c1nn(Cc3c(F)cccc3Cl)cc1CC2 returned D2 ag-2 0.1 and D2 PAM-2 7.6.
Screening Cc1ccc(CNC(=O)Cn2ccn(-c3ccc(F)cc3)c(=O)c2=O)cc1 returned D2 ag-2 -0.1 and D2 PAM-2 4.8.
CCCC(=O)Oc1ccc2c(C)cc(=O)oc2c1 was read as D2 ag-1 -3.3, D2 antag -0.1, D2 ag-2 -1.0, D2 PAM-1 -23.1 and D2 PAM-2 1.1.
Screening CN(CCOc1ccc(Cl)cc1)C(=O)c1ccc(S(=O)(=O)N2CCOCC2)cc1 returned D2 ag-1 -3.1, D2 antag 6.5, D2 ag-2 -1.0, D2 PAM-1 -1.0 and D2 PAM-2 1.9.
For CCOc1ccc(CNC(=O)C2CCCN(S(C)(=O)=O)C2)cc1OC (configuration not stated) the results were D2 ag-1 -0.7, D2 antag 52.1*, D2 ag-2 0.3, D2 PAM-1 -7.1 and D2 PAM-2 4.3.
`O=C(CCCN1CCC(C(=O)c2ccc(F)cc2)CC1)c1ccc(F)cc1` gave D2 ag-1 -3.4, D2 antag 71.5*, D2 ag-2 -3.0, D2 PAM-1 -4.5 and D2 PAM-2 -19.5.
Screening N/C(=N\OC(=O)c1ccco1)c1ccccc1 returned D2 ag-1 8.6, D2 antag -7.4, D2 ag-2 0.5, D2 PAM-1 inconclusive and D2 PAM-2 7.3.
`CC(C)Cc1cc(CN2CCCC(CO)(Cc3cccc(Cl)c3)C2)[nH]n1` (configuration not stated) gave D2 ag-1 -3.9, D2 antag 53.5*, D2 ag-2 0.7, D2 PAM-1 -13.2 and D2 PAM-2 -27.8.
For COc1ccccc1C/C(N)=N/OC(=O)c1cccc([N+](=O)[O-])c1C the results were D2 ag-1 inconclusive, D2 antag 4.8, D2 ag-2 -1.4, D2 PAM-1 136.3* and D2 PAM-2 -0.9.
Screening CCc1cccc(C)c1NC(=O)CSc1nc(C)c(C)o1 returned D2 ag-1 -1.4, D2 antag -7.7, D2 ag-2 -0.1, D2 PAM-1 -32.5 and D2 PAM-2 11.4.
COc1ccc(N2CCN(CCCNC(=O)CCC(=O)N3CCOc4ccc(Cl)cc43)CC2)cc1 was read as D2 ag-1 -6.1, D2 antag -4.4, D2 ag-2 -0.2, D2 PAM-1 -38.8 and D2 PAM-2 -27.1.
Screening COc1ccc(CN2CCC(C(=O)c3ccc(Cl)cc3)CC2)cc1 returned D2 ag-1 -3.5, D2 antag 35.3*, D2 ag-2 -0.8, D2 PAM-1 -81.5 and D2 PAM-2 -25.6.
Cc1c(C)n(C)c2ccc(C(=O)NCCCN3CCN(c4ccc(F)cc4)CC3)cc12 was read as D2 ag-1 -5.4, D2 antag -16.6, D2 ag-2 0.2, D2 PAM-1 -37.0 and D2 PAM-2 -23.4.
Screening CCOc1ccc(Oc2ccccc2NC(=O)C2=COCCO2)cc1 returned D2 ag-1 -6.8, D2 antag 37.2*, D2 ag-2 0.2, D2 PAM-1 -13.7 and D2 PAM-2 5.3.
